From PubChem BioAssay AID1159580 (chemical genetic matrix, 2015)
“And” between values parts separate entries of the source, which are not always exact repeats. Equal values may be shown once. The whole screen tested about 5,500 compounds, of which about 2,000 (36%) were called active. Another 18% or so got no clear call; they are omitted. Cut-off read from the data, not from the text of the source: active = normalized growth mostly below about 0.91 (no sharp cut-off); inconclusive = no clear call, values can overlap the other calls; inactive = mostly above about 0.92. The list shows a part of the results.

Assay: chemical genetic growth profiling, strain panel (AID 1159580);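 note: tested at 20 µM; growth read once vehicle control cultures reached saturation at 30 °C; 1 = growth at the plate median or of vehicle wells; lower values mean less growth of the strain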
Settings: S. cerevisiae deletion strains, growth OD

Measured: normalized growth

CC[C@@H]1[C@@H](O)N2C3C[C@H]1C1C(O)[C@]4(C[C@@H]12)c1ccccc1N(C)[C@@H]34 (some centres not stated)
inactive: locus YAL013W, strain DEP1, active compounds read low 0.992 | locus YAL021C, strain ccr4, active compounds read low 1.01 | locus YAL026C, strain drs2, active compounds read low 1.04 | locus YAL030W, strain snc1, active compounds read low 1.05 | locus YBL061C, strain skt5, active compounds read low 1.04 | locus YBR009C, strain hhf1, active compounds read low 1.02 | locus YBR021W, strain FUR4, active compounds read low 0.989 | locus YBR023C, strain chs3, active compounds read low 1.05 | locus YBR171W, strain sec66, active compounds read low 1.07 | locus YBR229C, strain ROT2, active compounds read low 0.991 | locus YBR231C, strain swc5, active compounds read low 0.999 | locus YBR279W, strain paf1, active compounds read low 1.04 | locus YCL011C, strain gbp2, active compounds read low 1.02 | locus YCL016C, strain dcc1, active compounds read low 1.02 | locus YCL029C, strain bik1, active compounds read low 0.956 | locus YCL061C, strain MRC1, active compounds read low 1.04 | locus YCL069W, strain vba3, active compounds read low 1.04 | locus YCR088W, strain abp1, active compounds read low 1.04 | locus YDL005C, strain med2, active compounds read low 1.05 | locus YDL035C, strain GPR1, active compounds read low 1.01 | locus YDL040C, strain nat1, active compounds read low 1.03 | locus YDL074C, strain BRE1, active compounds read low 0.972 | locus YDL101C, strain DUN1, active compounds read low 0.984 | locus YDL134C, strain PPH21, active compounds read low 0.986 | locus YDL185W, strain tfp1, active compounds read low 0.963 | locus YDL192W, strain arf1, active compounds read low 0.984 | locus YDR001C, strain nth1, active compounds read low 1.02 | locus YDR069C, strain doa4, active compounds read low 1.04 | locus YDR101C, strain arx1, active compounds read low 0.981 | locus YDR137W, strain rgp1, active compounds read low 1.04 | locus YDR150W, strain NUM1, active compounds read low 1 | locus YDR159W, strain sac3, active compounds read low 0.974 | locus YDR162C, strain NBP2, active compounds read low 0.998 | locus YDR195W, strain ref2 1.03 | locus YDR297W, strain sur2, active compounds read low 1.03 | locus YDR318W, strain mcm21, active compounds read low 0.972 | locus YDR334W, strain swr1, active compounds read low 1.03 | locus YDR335W, strain msn5, active compounds read low 1.03 | locus YDR388W, active compounds read low 0.978 | locus YDR392W, strain spt3, active compounds read low 0.93 | locus YDR502C, strain sam2, active compounds read low 1 | locus YEL003W, strain gim4, active compounds read low 1.03 | locus YEL037C, strain rad23, active compounds read low 1.02 | locus YEL061C, strain CIN8 (second series), active compounds read low 1.04 | locus YEL061C, strain CIN8, active compounds read low 0.995 | locus YER015W, strain faa2, active compounds read low 1.02 | locus YER016W, strain bim1, active compounds read low 1.01 | locus YER110C, active compounds read low 0.977 | locus YER111C, strain swi4, active compounds read low 1.06 | locus YER155C, strain BEM2 (second series), active compounds read low 0.983 | locus YER155C, strain BEM2, active compounds read low 0.991 | locus YER167W, strain BCK2, active compounds read low 0.989 | locus YFR010W, strain ubp6, active compounds read low 1.02 | locus YGL078C, strain dbp3, active compounds read low 0.978 | locus YGL086W, strain mad1, active compounds read low 0.992 | locus YGL167C, strain pmr1, active compounds read low 1.03 | locus YGL173C, strain kem1, active compounds read low 1.02 | locus YGL227W, strain vid30, active compounds read low 1.05 | locus YGL240W, strain doc1, active compounds read low 0.979 | locus YGL248W, strain PDE1, active compounds read low 0.991 | locus YGL253W, strain hxk2, active compounds read low 1.04 | locus YGR078C, strain PAC10, active compounds read low 0.984 | locus YGR135W, strain pre9, active compounds read low 0.96 | locus YGR229C, strain SMI1, active compounds read low 1 | locus YGR252W, strain gcn5, active compounds read low 1 | locus YHR013C, strain ard1, active compounds read low 1.03 | locus YHR027C, strain rpn1, active compounds read low 1.02 | locus YHR030C, strain SLT2, active compounds read low 0.993 and 0.984 | locus YHR079C, strain IRE1 (second series), active compounds read low 0.965 | locus YHR079C, strain IRE1, active compounds read low 0.981 | locus YHR094C, strain hxt1, active compounds read low 0.983 | locus YHR129C, strain ARP1, active compounds read low 0.982 | locus YHR142W, strain chs7, active compounds read low 1.1 | locus YHR200W, strain rpn10, active compounds read low 0.981 | locus YIL066C, strain RNR3, active compounds read low 0.993 | locus YIL073C, strain SPO22, active compounds read low 0.997 | locus YIL125W, strain kgd1, active compounds read low 0.981 | locus YIR030C, strain dcg1, active compounds read low 0.984 | locus YJL092W, strain hpr5, active compounds read low 1.04 | locus YJL095W, strain BCK1 (second series), active compounds read low 1.01 | locus YJL095W, strain BCK1, active compounds read low 0.966 and 1.01 | locus YJL115W, strain asf1, active compounds read low 1.07 | locus YJL129C, strain trk1, active compounds read low 1.06 | locus YJL134W, strain LCB3, active compounds read low 0.993 | locus YJL154C, strain vps35, active compounds read low 1.03 | locus YJL164C, strain tpk1, active compounds read low 1.04 | locus YJL166W, strain qcr8, active compounds read low 1.04 | locus YJL168C, strain set2, active compounds read low 0.97 | locus YJL187C, strain SWE1 (second series), active compounds read low 0.979 | locus YJL187C, strain SWE1, active compounds read low 1.02 | locus YJR043C, strain POL32, active compounds read low 0.973 | locus YJR066W, strain TOR1, active compounds read low 0.926
